Measured values as given in PubChem BioAssay (EPA / NIEHS).
Records with an inconclusive call do not appear. Active and inactive are the calls of the source. Rule for the calls: active = hit-call score of the fitted dose curve at least 0.9, where 1 is the maximum; inconclusive = response in the unintended direction; inactive = score below 0.9.

Each compound was assayed against Cellular tumor antigen p53 (Homo sapiens) (UniProt P04637) (assay: TOX21_p53_BLA_p4_ratio: Tox21 HCT-116 p53 Agonism Beta-lactamase Assay, Ratio, Phase 4 (AID 2283601)).
Chain of Cellular tumor antigen p53 (Homo sapiens) (P04637 whole entry, looked up): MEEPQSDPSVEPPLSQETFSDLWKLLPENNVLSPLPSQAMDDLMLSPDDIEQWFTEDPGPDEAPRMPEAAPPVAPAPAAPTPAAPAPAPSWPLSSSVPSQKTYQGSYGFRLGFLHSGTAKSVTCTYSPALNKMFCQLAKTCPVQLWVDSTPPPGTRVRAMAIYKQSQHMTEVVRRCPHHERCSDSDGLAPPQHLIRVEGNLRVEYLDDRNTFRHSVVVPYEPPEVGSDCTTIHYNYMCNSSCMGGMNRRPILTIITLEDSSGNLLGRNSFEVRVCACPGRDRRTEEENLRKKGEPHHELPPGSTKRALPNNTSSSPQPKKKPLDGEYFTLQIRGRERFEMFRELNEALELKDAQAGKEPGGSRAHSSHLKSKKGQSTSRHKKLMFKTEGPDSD
Outline: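 HCT116 cells carrying an inducible beta-lactamase reporter were plated at 4000 cells/well, rested 5 h, then exposed to compounds in DMSO (217-fold dilution) for 16 h at 37C. CCF4-AM substrate was loaded 2 h at room temperature; 460/530 nm emission ratio scored gain-of-signal versus DMSO.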
With `CCOC(=O)C1=C(C)NC(C)=C(C(=O)OC)C1c1cccc(Cl)c1Cl` (centres undefined) the outcome was “inactive”. With `O=c1[nH][nH]c2ccccc12` the outcome was “inactive”. In the case of `NS(=O)(=O)c1cc2c(cc1Cl)NC(Cc1ccccc1)NS2(=O)=O` (centres undefined), the outcome is reported as “inactive”. `NC(=O)c1ccc[n+]([C@@H]2O[C@H](COP(=O)([O-])OP(=O)(O)OC[C@H]3O[C@@H](n4cnc5c(N)ncnc54)[C@H](O)[C@@H]3O)[C@@H](O)[C@H]2O)c1` was tested, and the outcome was “inactive”. In the case of `CC(=O)CCC=C(C)CC/C=C(\C)CC/C=C(\C)CCC=C(C)C`, the outcome is reported as “inactive”. In the case of `Brc1ccc(-c2ccccc2)cc1`, the outcome is reported as “inactive”. In the case of `C=CCc1ccccc1OCC(O)CNC(C)C` (centres undefined), the outcome is reported as “inactive”. `O=C(O)CCNC(=O)c1ccccc1` was tested, and the outcome was “inactive”. For `NC(=O)Cc1cccc2ccccc12`, the outcome was “inactive”.
